“And” between values parts separate entries of the source, which are not always exact repeats. Equal entries are not always repeated. The campaign covered roughly 5,500 compounds. About 2,000 (36%) were called active. Inconclusive results (about 18%) are left out. No stated cut-off is given here; in the data, active means normalized growth mostly below about 0.91 (no sharp cut-off); inconclusive means no clear call, values can overlap the other calls; inactive means mostly above about 0.92. The list shows a part of the results.
Test: chemical genetic growth profiling, strain panel (AID 1159580);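 further: tested at 20 µM; growth read once vehicle control cultures reached saturation at 30 °C; 1 = growth at the plate median or of vehicle wells; lower values mean less growth of the strain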
Settings: growth OD

Measured: normalized growth

CN1C(=O)CCS(=O)(=O)C1c1ccc(Cl)cc1 (stereo unspecified)
inactive: S. cerevisiae deletion strains, locus YJR075W, strain HOC1, active compounds read low 1.04 and 1.02 | S. cerevisiae deletion strains, locus YKL009W, strain mrt4, active compounds read low 1.03 | S. cerevisiae deletion strains, locus YKL068W, active compounds read low 1.01 | S. cerevisiae deletion strains, locus YKL085W, strain MDH1 (second series), active compounds read low 1.01 | S. cerevisiae deletion strains, locus YKL085W, strain MDH1, active compounds read low 1.01 | S. cerevisiae deletion strains, locus YKL160W, strain elf1, active compounds read low 1.02 | S. cerevisiae deletion strains, locus YKL190W, strain CNB1, active compounds read low 1.01 | S. cerevisiae deletion strains, locus YKR001C, strain vps1, active compounds read low 1.01 | S. cerevisiae deletion strains, locus YKR026C, strain gcn3, active compounds read low 0.976 | S. cerevisiae deletion strains, locus YKR091W, strain srl3, active compounds read low 0.984 | S. cerevisiae deletion strains, locus YLL001W, strain dnm1, active compounds read low 0.979 | S. cerevisiae deletion strains, locus YLL026W, active compounds read low 0.999 | S. cerevisiae deletion strains, locus YLL041C, strain sdh2, active compounds read low 0.984 | S. cerevisiae deletion strains, locus YLR027C, strain aat2, active compounds read low 0.998 | S. cerevisiae deletion strains, locus YLR039C, strain RIC1, active compounds read low 1.04 | S. cerevisiae deletion strains, locus YLR058C, strain SHM2, active compounds read low 1.01 | S. cerevisiae deletion strains, locus YLR102C, strain apc9, active compounds read low 1.01 | S. cerevisiae deletion strains, locus YLR113W, strain HOG1, active compounds read low 0.99 | S. cerevisiae deletion strains, locus YLR221C, strain rsa3, active compounds read low 0.978 | S. cerevisiae deletion strains, locus YLR258W, strain gsy2, active compounds read low 0.988 | S. cerevisiae deletion strains, locus YLR262C, strain YPT6 (second series), active compounds read low 0.987 | S. cerevisiae deletion strains, locus YLR262C, strain YPT6, active compounds read low 1.06 | S. cerevisiae deletion strains, locus YLR268W, strain sec22, active compounds read low 1.06 | S. cerevisiae deletion strains, locus YLR320W, strain mms22, active compounds read low 0.939 | S. cerevisiae deletion strains, locus YLR330W, strain CHS5, active compounds read low 1.01 | S. cerevisiae deletion strains, locus YLR342W, strain FKS1 (second series), active compounds read low 1.01 | S. cerevisiae deletion strains, locus YLR342W, strain FKS1, active compounds read low 1.01 | S. cerevisiae deletion strains, locus YLR357W, strain rsc2, active compounds read low 0.954 | S. cerevisiae deletion strains, locus YLR370C, strain arc18, active compounds read low 0.991 | S. cerevisiae deletion strains, locus YLR371W, strain rom2, active compounds read low 1.02 | S. cerevisiae deletion strains, locus YLR384C, strain iki3, active compounds read low 0.996 | S. cerevisiae deletion strains, locus YLR418C, strain cdc73, active compounds read low 1.02 | S. cerevisiae deletion strains, locus YML016C, strain PPZ1, active compounds read low 1.01 | S. cerevisiae deletion strains, locus YML032C, strain rad52, active compounds read low 1.04 | S. cerevisiae deletion strains, locus YML120C, strain ndi1, active compounds read low 0.948 | S. cerevisiae deletion strains, locus YML124C, strain tub3, active compounds read low 1.01 | S. cerevisiae deletion strains, locus YMR058W, strain fet3, active compounds read low 0.979 | S. cerevisiae deletion strains, locus YMR078C, strain ctf18, active compounds read low 1.02 | S. cerevisiae deletion strains, locus YMR125W, strain sto1, active compounds read low 0.982 | S. cerevisiae deletion strains, locus YMR129W, active compounds read low 0.974 | S. cerevisiae deletion strains, locus YMR205C, strain PFK2, active compounds read low 0.947 | S. cerevisiae deletion strains, locus YMR223W, strain ubp8, active compounds read low 1 | S. cerevisiae deletion strains, locus YMR231W, strain pep5, active compounds read low 0.987 | S. cerevisiae deletion strains, locus YMR263W, strain SAP30, active compounds read low 1.02 and 0.996 | S. cerevisiae deletion strains, locus YMR307W, strain GAS1, active compounds read low 1 and 0.99 | S. cerevisiae deletion strains, locus YNL067W, strain RPL9B, active compounds read low 1.03 | S. cerevisiae deletion strains, locus YNL071W, strain lat1, active compounds read low 0.979 | S. cerevisiae deletion strains, locus YNL128W, strain TEP1, active compounds read low 1.03 | S. cerevisiae deletion strains, locus YNL153C, strain GIM3, active compounds read low 1.02 and 0.995 | S. cerevisiae deletion strains, locus YNL175C, strain NOP13, active compounds read low 1.01 | S. cerevisiae deletion strains, locus YNL183C, strain NPR1, active compounds read low 0.883 | S. cerevisiae deletion strains, locus YNL197C, strain WHI3, active compounds read low 1 | S. cerevisiae deletion strains, locus YNL209W, strain ssb2, active compounds read low 0.984 | S. cerevisiae deletion strains, locus YNL224C, strain SQS1, active compounds read low 1 | S. cerevisiae deletion strains, locus YNL233W, strain BNI4, active compounds read low 1.02 | S. cerevisiae deletion strains, locus YNL248C, strain rpa49, active compounds read low 1.03 | S. cerevisiae deletion strains, locus YNL250W, strain rad50, active compounds read low 1.01 | S. cerevisiae deletion strains, locus YNL271C, strain bni1, active compounds read low 1.02 | S. cerevisiae deletion strains, locus YNL298W, strain CLA4, active compounds read low 1.02 | S. cerevisiae deletion strains, locus YNL307C, strain MCK1, active compounds read low 1.01 | S. cerevisiae deletion strains, locus YNL322C, strain KRE1 (second series), active compounds read low 1 | S. cerevisiae deletion strains, locus YNL322C, strain KRE1, active compounds read low 1.01 | S. cerevisiae deletion strains, locus YNR049C, strain mso1, active compounds read low 0.992 | S. cerevisiae deletion strains, locus YNR052C, strain pop2, active compounds read low 1.02 | S. cerevisiae deletion strains, locus YOL006C, strain TOP1, active compounds read low 1.1 | S. cerevisiae deletion strains, locus YOL012C, strain htz1 0.9 | S. cerevisiae deletion strains, locus YOL147C, strain pex11, active compounds read low 1.01 | S. cerevisiae deletion strains, locus YOR001W, strain rrp6, active compounds read low 0.94 | S. cerevisiae deletion strains, locus YOR061W, strain CKA2, active compounds read low 1.01 | S. cerevisiae deletion strains, locus YOR069W, strain VPS5, active compounds read low 1.01 | S. cerevisiae deletion strains, locus YOR070C, strain gyp1, active compounds read low 0.993 | S. cerevisiae deletion strains, locus YOR080W, strain dia2, active compounds read low 0.982 | S. cerevisiae deletion strains, locus YOR083W, strain WHI5 (second series), active compounds read low 1.03 | S. cerevisiae deletion strains, locus YOR083W, strain WHI5, active compounds read low 0.994 | S. cerevisiae deletion strains, locus YOR106W, strain vam3, active compounds read low 1.02 | S. cerevisiae deletion strains, locus YOR136W, strain idh2, active compounds read low 1.01 | S. cerevisiae deletion strains, locus YOR144C, strain elg1, active compounds read low 1.01 | S. cerevisiae deletion strains, locus YOR184W, strain ser1, active compounds read low 1.01 | S. cerevisiae deletion strains, locus YOR231W, strain MKK1, active compounds read low 0.996 | S. cerevisiae deletion strains, locus YOR265W, strain rbl2, active compounds read low 0.982 | S. cerevisiae deletion strains, locus YOR270C, strain vph1, active compounds read low 0.992 | S. cerevisiae deletion strains, locus YOR290C, strain snf2, active compounds read low 1.01 | S. cerevisiae deletion strains, locus YOR316C, strain cot1, active compounds read low 1.01 | S. cerevisiae deletion strains, locus YPL051W, strain arl3, active compounds read low 1.03 | S. cerevisiae deletion strains, locus YPL055C, strain LGE1, active compounds read low 1.05 and 1.03 | S. cerevisiae deletion strains, locus YPL078C, strain atp4, active compounds read low 1.01 | S. cerevisiae deletion strains, locus YPL106C, strain sse1, active compounds read low 0.952 | S. cerevisiae deletion strains, locus YPL240C, strain hsp82, active compounds read low 0.981 | S. cerevisiae deletion strains, locus YPL241C, strain CIN2, active compounds read low 1 and 1.01 | S. cerevisiae deletion strains, locus YPL256C, strain CLN2, active compounds read low 0.956 | S. cerevisiae deletion strains, locus YPR119W, strain clb2, active compounds read low 1.02 | S. cerevisiae deletion strains, locus YPR141C, strain kar3, active compounds read low 1.01 | S. cerevisiae deletion strains, locus YPR163C, strain tif3, active compounds read low 1.02 | S. cerevisiae deletion strains, locus YPR167C, strain met16, active compounds read low 1.01 | S. cerevisiae deletion strains, strain wtn01, active compounds read low 1.03 | S. cerevisiae strains, strain wild type, active compounds read low 1.02
